# VACV mCherry inh – qHTS for Stage-Specific Inhibitors of Vaccinia Orthopoxvirus: mCherry Reporter Primary qHTS; Vaccinia virus mCherry reporter infection, fluorescence; Potency, µM (highest dose often 36.5 µM), inactives show at the highest dose activity change, negative = inhibition, hits mostly inhibitors; AID 720579, 2013; 310,000 compounds, 0.63% hits; calls by dose curve; tested in A549 cells; note: potency is the fitted concentration of half-maximal effect; nearly all actives have a fitted effect of over 35% in size
# FMDV antiviral – High Throughput Screening for Foot and Mouth Disease Virus Antivirals | FMDV antiviral cell-based qHTS | Potency, µM (doses to about 57.9 µM), for inactives: top-dose activity change, negative = inhibition, usual class: inhibitors | 410,000 compounds, 1.2% hits | AID 1159524, 2015; calls by dose curve; tested in HEK293T cells; note: read-out not given here; potency is the fitted concentration of half-maximal effect; nearly all actives have a fitted effect of over 45% in size
# HCMV inh – qHTS Assay for inhibitors of the human cytomegalovirus (HCMV) | HFF cells, HCMV-luciferase reporter, 72 h; stronger effect = lower value | activity change, negative = inhibition, % at 57.5 µM | 410,000 compounds, 4.5% hits | AID 1259415, 2018; in the data active = activity change below about -60%; inconclusive = no clear call, values can overlap the other calls; inactive = above about -39%
#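 Human foreskin fibroblasts infected with luciferase-reporter HCMV at MOI 1 PFU/cell, compounds at two doses. Luciferase measured 72 h post infection; normalized to buffer-only basal and Salinomycin (10uM) controls.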
# Giardia FBPA inh – qHTS Assay for Inhibitors of Fructose-1,6-bisphosphate Aldolase from Giardia Lamblia; A8B2U2; purified Giardia FBPA; Potency, µM (doses to about 59.6 µM), without a hit: at the highest dose activity, negative = inhibition, usual class: inhibitors; 290,000 compounds, 0.71% hits; note: potency is the fitted concentration of half-maximal effect; nearly all actives have a fitted effect of over 55% in size
# Target sequence (A8B2U2 whole entry, looked up): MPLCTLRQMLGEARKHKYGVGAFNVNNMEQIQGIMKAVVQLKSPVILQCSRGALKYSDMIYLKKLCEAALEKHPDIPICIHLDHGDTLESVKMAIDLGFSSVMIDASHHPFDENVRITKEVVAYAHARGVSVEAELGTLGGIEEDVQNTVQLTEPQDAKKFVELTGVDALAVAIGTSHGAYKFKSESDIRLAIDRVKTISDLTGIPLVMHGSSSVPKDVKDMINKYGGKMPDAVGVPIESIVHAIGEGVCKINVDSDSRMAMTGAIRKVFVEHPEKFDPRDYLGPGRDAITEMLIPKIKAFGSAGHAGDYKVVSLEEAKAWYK
#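 Giardia FBPA (40 nM reagent) was preincubated 10 min at RT with compound (up to 57.5 uM final), then substrate plus GAPDH/TPI/NAD/arsenate coupling system with diaphorase/resazurin was added; resorufin fluorescence (525/598 nm) was read after 20 min.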
# HCV inhibitor – qHTS Assay for Inhibitors of Hepatitis C Virus (HCV); 340,000 compounds, 3.4% hits; AID 651820, 2012; Potency, µM (doses to about 41.8 µM), for inactives: at the highest dose activity change, negative = inhibition, usual class: inhibitors; Huh7.5.1 HCVcc-Cre infection, luciferase reporter, 44 h; note: potency is the fitted concentration of half-maximal effect
#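 Reporter virus HCVcc-Cre (~0.5 moi) infects cells exposed to compound; seeding density 1,000 cells/well with 4 h settling beforehand. Luminescence, 15 sec read, taken 44 h post-infection following a 15 min RT substrate incubation.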
# Vaccinia Venus – qHTS for Stage-Specific Inhibitors of Vaccinia Orthopoxvirus: Venus Reporter Primary qHTS | 330,000 compounds, 0.46% hits | AID 720580, 2013 | Vaccinia virus Venus reporter expression, fluorescence | Potency, µM (highest dose often 36.5 µM), for the others: at the highest dose activity change, negative = inhibition, actives largely listed as inhibitors; calls by dose curve; tested in A549 cells; note: potency is the fitted concentration of half-maximal effect; nearly all actives have a fitted effect of over 30% in size
# The depositor's hits bear a star; i = inactive; ? = inconclusive; nt = no result given; + = active, no number; ! = not confirmed by another sample; [ ] = another dose, or the depositor's remark. Hits are enriched below; roughly 7.5% of the tested compounds scored in any of these assays. Unless noted, calls come from the whole dose curve; as a rule, active = well fitted curve in the direction sought with a large enough effect; inconclusive = small, poorly fitted or top-dose-only effect, or another doubt; inactive = no such curve, though single readings can be large; an effect the other way counts as inactive or inconclusive. % is set by controls: 0 for no effect and ±100 for the full control effect.
SMILES,VACV mCherry inh,FMDV antiviral,HCMV inh,Giardia FBPA inh,HCV inhibitor,Vaccinia Venus
O=C(Nc1ccc2c(c1)OCCO2)C(c1ccccc1)n1c(=O)c(-c2ccco2)nc2ccccc21 (centres undefined),-22.5%,12.5%,-15.9,nt,nt,-11.3%
C[C@@H](NCCc1ccc(O)cc1)[C@@H](O)c1ccc(O)cc1,i,-26.8%,103.1,-0.5%,5.8%,-8.2%
COc1ccc(OCc2nnc(SC3CCOC3=O)n2-c2ccccc2)cc1 (centres undefined),i,nt,-23.4,-0.7%,-3.5%,-21.4%
Cc1ccc(NC(=O)CN2C(=O)C(c3ccc(C)cc3)=NC23CCCCCC3)cc1,-19.8%,-13.1%,-19.7,nt,nt,-20.5%
Cc1cc(OCCN2CCCCC2)nc2ccccc12,nt,-26.7%,-4.6,-9.9%,?,-15.0%
COCCCNC(=O)CC1C[C@H](C(=O)N2CCCCC2)[C@@]2(CCc3ccccc3)c3[nH]c4ccc(OC)cc4c3CCN2C1=O (some centres undefined),-23.7%,7.1%,-26.0,nt,18.9%,-14.5%
CCOc1ccc(CNC(=O)c2cccc(NC(=O)N3CCSc4ncccc43)c2)cc1,-8.8%,-12.4%,?,nt,nt,-5.1%
O=C(O)c1cn(Cc2ccccc2Cl)c2ccc(S(=O)(=O)N3CCOCC3)cc2c1=O,i,-13.2%,-16.9,-0.7%,-7.5%,-7.3%
COC(=O)c1ccc(COc2ccccc2/C=N/NS(=O)(=O)c2ccc(C)cc2)cc1,-27.0%,59.0%,-94.0*,-1.5%,nt,?
CCCc1c(C)nc2ccccc2c1SCCC#N,-10.8%,-28.1%,-85.4*,-11.5%,?,-29.8%
CCCCCN1C=CC(=C2C(=O)c3ccccc3C2=O)C=C1,i,2.82µM*,-90.4*,-0.4%,-7.5%,-10.9%
CCN(CC)S(=O)(=O)c1ccc2c(c1)N(CC(=O)N1CCCC1)C(=O)CO2,i,-11.8%,25.9,1.8%,6.1%,-10.1%
O=C(Nc1ccc(Oc2ccccc2)cc1)C1CCN(S(=O)(=O)c2ccccc2)CC1,?,?,-82.4*,nt,nt,?
Cc1c(C(=O)O)sc2ncnc(N3CCCCC3C)c12 (centres undefined),-12.9%,-7.3%,-3.1,18.7%,15.5%,-8.1%
O=C(Nc1cc2c3c(c1)CC(=O)N3CCC2)C1CCCCC1,i,4.1%,16.7,nt,25.8%,-11.7%
C=C(C(=O)c1ccccc1)C(C)CC(=O)c1ccccc1 (centres undefined),?,28.2µM*,-82.3*,-1.7%,?,-25.4%
NC(=S)N/N=C/c1ccc(-n2nncc2-c2ccc(Cl)cc2)cc1,0.794µM*,-28.0%,nt,nt,12.6µM*,1.12µM*
COc1cc(OC)c(C(=O)Nc2cc(Cl)ccc2-n2cncn2)cc1OC,i,-27.7%,28.3,nt,12.6µM*,-4.7%
CCOc1ccccc1NC(=O)C(c1ccccc1)N1CCN(CC(=O)N2CCCC2)CC1 (centres undefined),nt,-7.6%,0.4,nt,-4.3%,nt
N#CC12COC3(CCCCC3C1(C#N)C#N)OC2=N (centres undefined),-13.6%,28.2µM*,15.7,-28.4%,-11.0%,-0.3%
Cc1cc(C)c(/C=N/n2c(C)cc(C)c(C#N)c2=O)c(C)c1,-14.1%,7.5%,-17.2,1.0%,-19.0%,-13.5%
Cc1cc(NC(=O)CSc2nc(-c3ccco3)cc(C(F)(F)F)n2)n(-c2ccccc2)n1,nt,-5.0%,-32.1,-1.2%,31.6µM*,?
O=C(OCn1nnc2ccccc2c1=O)c1cn(-c2ccccc2)nc1-c1cccnc1,-29.9%,?,-30.4,1.4%,10µM*,-17.3%
S=C(Nc1cccc2ccccc12)NN1CCCCCC1,-23.2%,-4.5%,-62.5*,nt,-22.4%,-15.3%
Cc1ccc(-c2noc(CCC(=O)NCCN3CCOCC3)n2)cc1,nt,-14.2%,-10.0,18.9%,15.9%,-23.4%
SMILES,VACV mCherry inh,FMDV antiviral,HCMV inh,Giardia FBPA inh,HCV inhibitor,Vaccinia Venus
CCn1c(=O)cc(OCC(=O)N2CCN(c3ccc(C)cc3)C(C)C2)c2ccccc21 (centres undefined),-25.3%,35.5µM*,-19.9,nt,nt,-13.4%
CC(C)c1ccc(/C=C2\SC(=S)N(CCC(=O)NCCCn3ccnc3)C2=O)cc1,-25.1%,1.6%,-97.0*,nt,?,-23.1%
O=C(CSc1nnc2scc(-c3ccccc3)n12)Nc1nsc(-c2ccc(Cl)cc2)n1,-7.5%,?,-72.8*,nt,5.8%,0.5%
COc1cccc(/C=N/Nc2cc(N3CCOCC3)ncn2)c1O,?,1.5%,-99.2*,19.3%,?,-23.8%
COc1ccc(C)cc1NC(=O)C(=O)NCCc1sc(-c2ccc(Cl)cc2)nc1C,-21.8%,-2.6%,21.8,nt,nt,-16.6%
CCOC(=O)N1CCN(Cc2ccc3c(c2)CN(C(=O)c2ccc4ncccc4c2)CCO3)CC1,-20.6%,28.2µM*,nt,nt,nt,-23.1%
CC1CCC(NC(=O)c2cc(S(=O)(=O)N(C)C)ccc2N2CCCC2)CC1 (centres undefined),i,59.7%,22.4,nt,11.4%,-8.0%
COc1ccccc1NC(=O)C1=C(C)Nc2nc(CCCO)nn2C1c1cccc(O)c1 (centres undefined),-8.2%,?,14.4,nt,nt,-12.9%
COc1cccc(N=Nc2ccc(O)c3ncccc23)c1,?,-4.1%,-100.0*,?,6.31µM*,?
CCN(C(=O)COC(=O)c1ncc(Cl)c(Cl)c1Cl)c1c(N)n(Cc2ccccc2)c(=O)[nH]c1=O,nt,-1.8%,0.0,nt,15.1%,nt
COc1cccc(C(=O)NC2CC3CCCC(C2)N3CC(=O)Nc2ccccc2C(F)(F)F)c1 (centres undefined),?,-21.6%,?,-9.1%,6.31µM*,?
O=C(COC(=O)c1ccccc1[N+](=O)[O-])c1ccc(C2CCCCC2)cc1,-25.3%,11.2µM*,?,-4.0%,-29.9%,-22.7%
O=C(Nc1nc2ccccc2[nH]1)c1ccc([N+](=O)[O-])cc1,-14.4%,25.0%,11.3,4.4%,1.2%,-10.7%
CCN(C(=O)CSc1nnc(Nc2ccc(OC)cc2)s1)C1CCS(=O)(=O)C1 (centres undefined),-8.6%,32.2%,97.3,nt,-20.7%,-19.2%
CN(Cc1cccnc1)C(=O)c1ccc(Cl)c(NS(=O)(=O)c2ccc(F)cc2)c1,i,64.3%,-5.9,nt,10.2%,-7.1%
O=C(Nc1nc2cc3c(cc2s1)OCCO3)c1cccs1,-11.2%,?,-16.4,-3.5%,11.2µM*,-4.5%
Cc1ccc(S(=O)(=O)N(C)C)cc1NC(=O)CSc1nc2ncc(Cl)cc2[nH]1,-24.1%,?,4.8,nt,2.51µM*,-15.1%
CCOC(=O)c1c(NC(=O)c2ccc(S(=O)(=O)N(C)CC3CCCO3)cc2)sc2c1CCN(C)C2 (centres undefined),nt,-13.8%,24.8,nt,12.6µM*,nt
CC(C)C(=O)NC(=S)Nc1ccc(S(=O)(=O)N(C)Cc2ccccc2)cc1,nt,-26.9%,-0.1,5.1%,?,?
N#Cc1c(NC(=O)c2cccc(S(=O)(=O)Nc3ccc(C(=O)O)cc3)c2)sc2c1CCCC2,i,-2.5%,-27.3,12.4%,18.2%,-4.2%
